Compound activity as filed in PubChem BioAssay.
MazEF act: MazEF (E. coli) toxin RNase activation | P0AE70 | FAM/BHQ RNA-DNA oligo cleavage fluorescence, 5 h | activation, % at 20 µM | 350,000 compounds, 0.32% hits | AID 504720; in the data active means activation above about 50%
Target sequence (P0AE70 whole entry, looked up): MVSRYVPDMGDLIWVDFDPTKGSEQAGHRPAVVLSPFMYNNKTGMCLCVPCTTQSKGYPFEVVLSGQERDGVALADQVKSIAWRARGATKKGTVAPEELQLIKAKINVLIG
VHR inh abs: DUSP3 (human) phosphatase inhibition. P51452. recombinant VHR phosphatase, pNPP absorbance. inhibition, % at 13.3 µM. 290,000 compounds, 0.52% hits; in the data active means inhibition above about 50%
Target sequence (P51452 whole entry, looked up): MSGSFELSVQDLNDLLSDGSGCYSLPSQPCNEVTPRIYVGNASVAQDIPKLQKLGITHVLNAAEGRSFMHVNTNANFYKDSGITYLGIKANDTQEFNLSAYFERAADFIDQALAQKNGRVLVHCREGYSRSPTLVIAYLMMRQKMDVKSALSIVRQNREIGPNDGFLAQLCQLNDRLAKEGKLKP
PrPC TRFRET: cell surface PrPC inhibition, primary TR-FRET screen; inhibition, % at 13.8 µM; 370,000 compounds, 0.43% hits; TR-FRET read-out; AID 720596; P04156; in the data active means inhibition above about 24%; further: 0% = median of the test wells and 100% = reference compound wells
3CLpro inhibitor: SARS-CoV 3CLpro protease inhibition; inhibition, % at 6 µM; P0C6X7; recombinant SARS-CoV 3CLpro, quenched FRET peptide cleavage; 290,000 compounds, 0.14% hits; AID 1706; in the data active means inhibition above about 12%
PrP UTR inh: suppresses PrP 5' UTR mRNA reporter expression. cell-based PrP 5' UTR mRNA reporter, plate reader. inhibition, % (test concentration not listed). 340,000 compounds, 0.35% hits. AID 488862; in the data active means inhibition above about 52%; further: 0 = median of the neutral control wells
Mtb hypoxia inh: inhibitors of hypoxia-regulated fluorescent reporter in Mycobacterium tuberculosis; M. tuberculosis hypoxia-regulated fluorescent reporter, fluorescence; fluorescence inhibition, % (no concentration beside the values); 300,000 compounds, 0.1% hits; in the data active means fluorescence inhibition mostly above about 23%, no sharp cut-off; inactive means mostly below about 17%
* hit, by the source's call; nt = not tested or not shown. Shown are actives, neighbours in structure and some others; about 1.5% of the full set was active somewhere.

SMILES	MazEF act	VHR inh abs	PrPC TRFRET	3CLpro inhibitor	PrP UTR inh	Mtb hypoxia inh
CC(C)C(Nc1ccc(S(=O)(=O)N2CCOCC2)cc1[N+](=O)[O-])C(=O)OCC(N)=O (stereo unspecified)	nt	nt	nt	nt	nt	13
C/C(CC(C)C)=N\NS(=O)(=O)c1ccc(C)c([N+](=O)[O-])c1	68*	-8	3	0	1	nt
CCCN1CCN(C(=O)c2ccc(CS(=O)c3ccc(Cl)cc3)o2)CC1 (stereo unspecified)	19	57*	-2	-11	-27	-2
COC(=O)c1sccc1NC(=S)N1CCCCC1C (stereo unspecified)	-3	16	4	2	4	-8
CC[C@@]12C(=O)N(c3cccc(F)c3)C(=O)N1C(c1cccc(C)c1)C1C(=O)N(Cc3ccccc3)C(=O)C12 (stereo partly specified)	nt	nt	nt	nt	nt	2
Cc1c(C(=O)NCC2COc3ccccc3O2)oc2ccc(S(=O)(=O)N(C)C3CCCCC3)cc12 (stereo unspecified)	-9	52*	-3	-1	1	2
Cc1ccccc1Cn1cccc1/C=C1/C(=N)N2C=CSC2=NC1=O	164*	43	1	0	7	nt
O=C(NN=Cc1ccccc1)c1[nH]c2ccc(Br)cc2c1-c1ccccc1	nt	nt	nt	nt	nt	5
Cc1noc(C)c1NC(=O)N(C)CC1Oc2ccc(NC(=O)Nc3ccc4c(c3)OCO4)cc2C(=O)N(C(C)CO)CC1C (stereo unspecified)	nt	nt	nt	nt	nt	7
c1ccc(CN2CCN(c3ncnc4c3[nH]c3ccccc34)CC2)cc1	10	15	56*	2	-1	-19
O=c1oc2ccccc2cc1-c1nc(-c2cccs2)cs1	141*	-5	-8	2	-37	-4
Cc1ccc(N(C(=O)c2ccco2)C(C(=O)NC2CCCC2)c2cccnc2)cc1C (stereo unspecified)	8	-15	9	4	-6	5
COc1ccccc1N1C(=O)S/C(=C\c2ccc(C)s2)C1=O	22	-4	-1	0	-59	4
COc1cccc(C2=CC(=O)CC(c3ccc(Cl)cc3)C2)c1OC (stereo unspecified)	nt	nt	nt	nt	nt	19
CC(=NNC(=O)Cc1c(C)[nH][nH]c1=O)c1ccc(O)cc1	nt	nt	nt	nt	nt	-6
CN(CC(=O)Nc1ccc(OC(F)(F)F)cc1)C(=O)/C=C/c1cc2c(cc1[N+](=O)[O-])OCO2	4	nt	-9	nt	-14	30*
Cc1ccc(COC(=O)c2cc([N+](=O)[O-])ccc2N2CCOCC2)cc1	nt	41	-5	-3	77*	nt
O=C(CSCc1ccc(Cl)cc1)Nc1ccccc1O	-13	13	7	4	-29	65*
COc1cccc(CNCC(O)COc2ccc(C(=O)c3ccccc3)cc2)c1 (stereo unspecified)	0	52*	-7	4	-10	-3
Cc1ccc(/C=C(\C#N)C(=O)Nc2c(C)cccc2C)s1	10	29	-6	2	-21	9
Cc1c(C(=O)NCCO)sc2nc3n(c(=O)c12)CCC3	-10	31	-1	-3	-15	4
COc1ccc(NC(=O)COc2ccccc2C)cc1S(=O)(=O)N1CCCCC1	4	nt	4	nt	-20	0
O=C(CCl)N(c1ccc(Cl)cc1)c1c[nH]c2ccccc12	-1	21	3	5	-18	36*
COc1ccccc1/C=C\C(=O)NCC(=O)N/N=C/c1ccc(O)cc1O	3	56*	-5	0	-2	nt
O=C(Nc1cccc(Cl)c1)NC1CC2CCC1C2 (stereo unspecified)	6	14	-2	0	-40	32*
SMILES	MazEF act	VHR inh abs	PrPC TRFRET	3CLpro inhibitor	PrP UTR inh	Mtb hypoxia inh
CCOC(=O)N1CCN(Cc2cccs2)CC1	8	-1	5	-1	-32	10
Cl/C(C=Nn1cnnc1)=C/c1ccccc1	nt	nt	nt	nt	nt	6
Cc1ccc(NC(=O)/C(C#N)=C/c2ccc(C)s2)c(C)c1	190*	-32	3	2	-67	13
Cc1cccc(N2C(=O)N3C(c4ccc(F)cc4)C4C(=O)N(C5CCCCC5)C(=O)C4[C@]3(Cc3ccccc3)C2=O)c1 (stereo partly specified)	nt	nt	nt	nt	nt	3
COc1ccc(C2C=CCNCC(=O)N2Cc2ccc(F)cc2)cc1 (stereo unspecified)	nt	nt	nt	nt	nt	0
COc1cccc2cc(C(=O)Nc3ccccc3C)c(=NNS(=O)(=O)c3ccccc3)oc12	nt	nt	nt	nt	nt	5
C=CS(=O)(=O)N(Cc1ccc(F)cc1)C(=C)C(=O)OC	nt	nt	53*	nt	nt	nt
CCCc1cc(=O)oc2cc(OCC(=O)Nc3ccc(S(N)(=O)=O)cc3)ccc12	-27	57*	6	6	-8	-10
CN(C)c1ccc(/C=C(/NC(=O)c2ccccc2)C(=O)N2CCCC2)cc1	59*	20	6	4	-7	-12
O=C1Nc2ccccc2SC1=Cc1ccccc1	-25	nt	6	nt	nt	nt
CC(C)OC(=O)c1ccc(NCc2cc(O)ccc2O)cc1	-12	nt	13	nt	-28	nt
COC(=O)[C@@]12CCCCN1C(c1ccc(-c3ccc(OC)cc3)c(OC)c1)C1C(=O)N(C)C(=O)C12 (stereo partly specified)	nt	nt	nt	nt	nt	4
CC(=O)N1CCCc2cc(S(=O)(=O)N3CCCC(C(=O)Nc4cccc(C)c4)C3)ccc21 (stereo unspecified)	2	54*	13	-2	-7	-1
CCCCN1CCC2C=CCC(C(=O)Nc3nccs3)C2C1=O (stereo unspecified)	nt	nt	nt	nt	nt	12
COC(=O)[C@@]1(Cc2ccc(OC)cc2)C2c3cc(C(=O)N(C)C)n(CCc4ccc(OC)c(Br)c4)c3CC2CN1C(=O)c1ccccc1 (stereo partly specified)	nt	nt	nt	nt	nt	-8
CN(C(=O)C1CCCN(c2ncnc3c2nc2n3CCCCC2)C1)c1cccc(Cl)c1 (stereo unspecified)	8	52*	3	-5	1	-3
CC(=O)N1CCN(c2ccc(N=Cc3c(O)n(Cc4ccccc4)c(=O)[nH]c3=O)cc2)CC1	77*	4	-8	-5	-10	5
Clc1ccc(-n2ncc3c(NCc4cccs4)ncnc32)cc1	40	nt	-2	5	-31	15
c1ccc(-c2csc(Nc3ncccn3)n2)cc1	0	55*	-5	5	-73	-6
N/C(=N\OC(=O)c1cccc2ccccc12)c1cccc([N+](=O)[O-])c1	55*	18	1	4	-17	nt
Cc1cc(-c2nn(-c3ccccc3F)cc2CN2CCCC(O)C2)c(C)s1 (stereo unspecified)	-15	53*	7	3	0	-2
CCCN1CCN(C(=O)c2ccc(CS(=O)c3ccc(Br)cc3)o2)CC1 (stereo unspecified)	4	nt	-4	nt	nt	nt
COc1ccc(N=NC2=C(O)CC(C)(C)CC2=O)c(OC)c1	-29	53*	8	3	-8	18
Nc1nnnn1N=Cc1ccco1	nt	nt	nt	nt	nt	5
CC(=O)NCCC(=O)NCC1(N(C)Cc2ccccc2)Cc2ccccc2C1	4	-2	2	5	-50	-3
O=C(O)c1ccc(C=Nn2cc(-c3ccccc3)[nH]c2=S)cc1	nt	nt	nt	nt	nt	-1
COc1ccc(CC(=NO)c2ccc(OC)cc2)cc1	nt	nt	nt	nt	nt	12
CC(=NN=C(N)N)c1cccc(Cl)c1	nt	nt	nt	nt	nt	-3
O=[N+]([O-])c1ccc(N/N=C/c2ccccc2)c(F)c1	234*	1	1	4	-37	nt
COc1cc(C=NNC(=O)c2ccc(-c3ccccc3)cc2)cc(OC)c1O	nt	nt	nt	nt	nt	20
